Keap1-Nrf2 PPI – Keap1-Nrf2 protein-protein interaction inhibitors, primary screen, biochemical, fluorescence polarization, single point; Kelch-like ECH-associated protein 1 (Homo sapiens), Q14145; Keap1 Kelch-Nrf2 peptide fluorescence polarization, 1536-well; inhibition, % at 9.4 µM; hit rate 0.15% among 340,000; AID 504523, 2011; in the data active means inhibition above about 12%;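 further: human Keap1 Kelch domain with fluorescein labeled Nrf2 9mer peptide probe; 0% = neutral control wells and 100% = peptide positive control; higher means more block of Keap1 binding to Nrf2 peptide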
GLD-1 RNA inh – GLD-1/TGE RNA complex disruptors, primary screen, biochemical, fluorescence polarization; Female germline-specific tumor suppressor gld-1 (Caenorhabditis elegans), Q17339; purified GLD-1 + fluorescein TGE RNA; inhibition, % at 5.96 µM; hit rate 0.44% among 320,000;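 active means percent inhibition above a per-plate cutoff, the plate mean of test compounds plus 3 SD, cut at about 30% in these data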;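 further: 0% = DMSO wells with GLD-1 and probe and 100% = wells lacking GLD-1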
EBV gp42 inh – Epstein-Barr virus gp42 inhibitors, primary screen, biochemical, uHTS, fluorescence polarization. Fluorescence polarization binding assay, mP read-out. inhibition, % (tested at 21.74 µM). hit rate 0.42% among 220,000. AID 1085, 2008; in the data active means inhibition above about 50%
Target sequence (Q1HVG2 whole entry, looked up): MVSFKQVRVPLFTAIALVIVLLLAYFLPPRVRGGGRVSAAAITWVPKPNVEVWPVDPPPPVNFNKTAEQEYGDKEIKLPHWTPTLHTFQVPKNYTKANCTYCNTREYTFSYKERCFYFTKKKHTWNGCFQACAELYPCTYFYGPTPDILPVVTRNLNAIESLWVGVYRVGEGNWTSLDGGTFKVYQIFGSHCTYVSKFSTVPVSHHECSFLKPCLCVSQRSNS
LANA-H2A inh – blockers of LANA interaction with H2A/H2B – biochemical, FP readout, HTS, primary screen; cell-free LANA-H2A/H2B peptide, fluorescence polarization; hit rate 0.6% among 320,000; inhibition, % (no concentration beside the values); Protein LANA1 (Human herpesvirus 8 type P (isolate GK18)), Q9QR71; in the data active means inhibition mostly above about 10%, no sharp cut-off; inactive means mostly below about 6.7%
E coli Lon inh – inhibitors of E. coli Lon protease, primary screen, biochemical, fluorescence polarization; P0A9M0; purified E. coli Lon protease; inhibition, % at 7.94 µM; hit rate 0.42% among 360,000; in the data active means inhibition above about 13%, passing the limit was not always enough;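 further: 0% = enzyme with probe and DMSO and 100% = no enzyme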
LANA DNA inh – inhibitors of KSHV C-LANA binding to DNA, primary screen, biochemical, fluorescence polarization, FAM-LBS DNA, MBP-C-LANA, single point. Kaposi's sarcoma herpesvirus LANA C-terminal domain (residues 932-1162) DNA binding. inhibition, % at 9 µM. hit rate 0.078% among 340,000. AID 504423, 2011;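 active means highest replicate inhibition at or above 60% at 9 µM, even if other replicates fall short; inactive means all replicates below 60% inhibition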;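 further: 0% = neutral control wells and 100% = 4 µM acridine orange control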
The depositor's hits bear a star; . = no result given; + = active, no number; ! = not confirmed by another sample. Shown are actives, neighbours in structure and some others; about 1.5% of the full set was active somewhere.

SMILES	Keap1-Nrf2 PPI	GLD-1 RNA inh	EBV gp42 inh	LANA-H2A inh	E coli Lon inh	LANA DNA inh
Cc1ccc(NC(=O)CN2C(=O)NC3(CCCCC3C)C2=O)cc1S(=O)(=O)N1CCCCC1 (stereo unspecified)	1	5	.	55*	-2	-1
C=CC[C@H](CC(=O)N[C@H](CO)Cc1ccccc1)C(=O)N[C@@H](COC(=O)[C@@H](CC=C)CC(=O)OC(C)(C)C)Cc1c[nH]c2ccccc12	-9	8	.	19*	-12	1
O=C(c1ccc(F)cc1)N1CCN(Cc2ccccc2)CC1	-3	5	.	-8	-5	6
CCOC(=O)C1CCCN(S(=O)(=O)NC[C@H]2O[C@@H](n3cnc4c(N)ncnc43)[C@H](O)[C@@H]2O)C1 (stereo partly specified)	-4	6	.	+	5	1
Cc1cc(NC(=O)Cc2cccs2)no1	1	-12	71*	2	-9	2
C#CCOC(=O)/C(=C/C=C/c1ccccc1)NC(=O)c1ccccc1	-4	3	61*	1	10	2
CCOC(=O)C(O)(C1C(=O)CC(C)(C)CC1=O)C(F)(F)F (stereo unspecified)	0	4	2	-3	-9	1
COc1ccc2oc(=O)c(C(=O)NCCc3ccc(OC)c(OC)c3)cc2c1	-1	4	.	12*	-9	5
CCc1ccc2nc(SCC(=O)Nc3ccccc3N3CCOCC3)c(C#N)cc2c1	-2	-12	-4	-3	5	2
NC(=O)C1CCCN(Cc2c(C(=O)N3CCc4ccccc4C3)nc3ccc(Cl)cn23)C1 (stereo unspecified)	-2	12	.	99*	5	0
Cc1ccc(NC(=O)c2cccc(NC3=NC4CS(=O)(=O)CC4S3)c2)cc1C (stereo unspecified)	2	-1	.	24*	-4	-1
O=C(NCC(=O)N1CCCCC1)c1ccc2ccccc2c1	0	2	.	-2	1	-1
CCN1c2ccccc2N(C)C1(C)c1ccccc1 (stereo unspecified)	2	66*	34	.	28	21
Cc1nnc(C)c2c(C)n(-c3ccccc3N)c(C)c12	5	46*	5	3	19	5
Nc1c(C(=O)O)nnn1Cc1ccccc1	-3	-4	6	6	0	-1
CC(=O)[C@@]1(O)CC[C@H]2[C@@H]3C[C@H](C)C4=CC(=O)C=C[C@]4(C)[C@@]3(F)[C@@H](O)C[C@@]21C	0	12	-1	18*!	-7	1
O=C1C(=Cc2ccco2)C(=O)c2ccccc21	-1	9	19	0	-10	3
CC(NCC(=O)Nc1ccccc1C(=O)NC1CC1)c1cccc(C(F)(F)F)c1 (stereo unspecified)	0	1	.	11*	-4	0
COc1cccc(C(=O)N/N=C/c2ccc(OC3CSC3)cc2)c1	-3	4	-1	46*	-14	0
O=C(Cn1c(=O)cnc2ccccc21)Nc1cccc(S(=O)(=O)N2CCOCC2)c1	-4	-4	.	26*	-10	-1
COc1ccc(NC(=O)CN2C(=O)NC3(CCCCC3C)C2=O)cc1S(=O)(=O)N1CCOCC1 (stereo unspecified)	0	0	.	1	-4	4
COc1cc(/C=C2\SC(=Nc3ccc(O)cc3)NC2=O)cc(OC)c1O	0	-49	-18	11*	-113	-3
Cc1c(CC(=O)O)c(=O)oc2cc(OCc3ccc(Cl)cc3)ccc12	-2	5	.	44*	4	-1
NC(=O)CC(NC(=O)Cc1cccc2ccccc12)c1ccc(NCc2ccc(F)cc2)c([N+](=O)[O-])c1 (stereo unspecified)	-2	-16	-33	1	-8	0
O=C(N/C(=C\c1ccc([N+](=O)[O-])cc1)C(=O)N1CCCCC1)c1ccccc1	0	5	0	13*	-12	1
SMILES	Keap1-Nrf2 PPI	GLD-1 RNA inh	EBV gp42 inh	LANA-H2A inh	E coli Lon inh	LANA DNA inh
O=C(NCC1CCCCC1)c1cc([N+](=O)[O-])ccc1N1CCOCC1	-7	2	-3	1	1	1
COc1ccc(CNC(=O)Cn2ncn3cccc3c2=O)cc1	.	3	-2	1	.	.
COc1ccccc1N(Cc1ccccc1)S(=O)(=O)c1cccc(C(=O)Nc2ncccc2C)c1	-3	6	.	-1	-10	-1
O=C1CC(c2ccc(O)c(O)c2)Oc2c1ccc(O)c2O (stereo unspecified)	-2	6	-1	13	-9	97*
Cc1cc([N+](=O)[O-])cc2c1NC(=O)C2(O)N1CCOCC1 (stereo unspecified)	-6	-3	13	58*	1	0
Cc1ccc(CCNS(=O)(=O)c2ccc3c(c2)C(C)(C)C(=O)N3C)cc1	0	5	.	12	-6	1
Cc1c(C(=O)N2CCN(c3ccccc3F)CC2)sc2ncn(CC(=O)N3CCOCC3)c(=O)c12	-4	-3	13	9	-10	1
C/C(=N\Nc1ccc(Cl)c(C(=O)O)c1)c1ccc(N2CCOCC2)cc1	-1	-1	.	11*	0	-2
CC1=CC(=C(C#N)c2nc3ccccc3s2)C=C(C)N1Cc1ccco1	0	4	157*	0	-14	4
Cc1cc(C)c(S(=O)(=O)c2ccccc2C(C)C)c(=O)[nH]1	-1	.	.	-1	5	0
O=C(CC1SC(N2CCCCC2)=NC1=O)Nc1cccc(C(=O)O)c1 (stereo unspecified)	-1	4	-2	14*	-3	1
O=S(c1ccccc1O)S(=O)c1ccccc1O (stereo unspecified)	-10	.	.	.	-6	14
CCOc1cc(C=C2C(=O)c3ccccc3C2=O)ccc1OCC(=O)Nc1ccc(C)cc1	-1	6	88*	10	12	0
Cc1ccc(-c2nc3ccc(C)cn3c2CC2CCCCC2)cc1	.	.	.	.	-16	.
CCCCCOc1ccc(C(=O)NC(C(=O)O)C(C)C)cc1 (stereo unspecified)	-4	3	-10	-5	-2	-1
CCc1cc(=O)oc2cc(C)cc(OCC(=O)NC3CC3)c12	-1	2	.	-1	0	-1
C=CCn1cc(/C=C/c2cc[n+](C)cc2)c2ccccc21	-155	57*	.	-209	-257	-8
COC(=O)CCCC[C@@H]1O[C@H](CCc2ccccc2)Cc2[nH]c(=S)[nH]c(=O)c21	.	.	.	.	-16	.
CCN(CC)S(=O)(=O)c1ccc2oc(SCC(=O)Nc3cc(C)on3)nc2c1	4	11	.	99*	-12	-1
Cc1ccc2c(c1)[C@H]1[C@H](CO2)[C@H](c2ccccc2)[C@]2(C)C(=O)N(Cc3ccc(Cl)cc3)CC(=O)N12	-12	-4	.	-2	-4	0
CC1(C)CC(=O)C(C=Nc2cccnc2)=C(O)C1	1	7	-8	2	-3	-1
O=C(/C=C/c1ccco1)NC(=S)Nc1ccc(C(=O)O)cc1	-1	13	.	-1	-23	62*
